The list is not random: actives were taken first. Their share in the collection is about 3.5%.
FBW7 act: human FBW7 E3 ligase activation, primary screen | AlphaScreen FBW7–phospho-cyclin E peptide binding, activator screen | normalized activity (activation), % at 26.1 µM | hit rate 0.13% among 650,000 | AID 1259310; in the data active means normalized activity above about 1.9%;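 further: purified mutant Fbw7 with reduced substrate affinity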
GPR151 activ: activators of human GPR151; activation, % at 11.2 µM; AID 1508602; hit rate 1% among 650,000; PathHunter beta-arrestin GPR151 cells, luminescence; Q8TDV0; in the data active means activation above about 4.9%;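 further: 0% = median of compound wells and 100% = cells with positive control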
MITF inh: blocks human microphthalmia-associated transcription factor; hit rate 0.91% among 650,000; O75030; AlphaScreen MITF homodimerization, bead proximity signal; inhibition, % at 2.6 µM; in the data active means inhibition above about 50%;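 further: 0% = vehicle wells with protein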
Target sequence (O75030 whole entry, looked up): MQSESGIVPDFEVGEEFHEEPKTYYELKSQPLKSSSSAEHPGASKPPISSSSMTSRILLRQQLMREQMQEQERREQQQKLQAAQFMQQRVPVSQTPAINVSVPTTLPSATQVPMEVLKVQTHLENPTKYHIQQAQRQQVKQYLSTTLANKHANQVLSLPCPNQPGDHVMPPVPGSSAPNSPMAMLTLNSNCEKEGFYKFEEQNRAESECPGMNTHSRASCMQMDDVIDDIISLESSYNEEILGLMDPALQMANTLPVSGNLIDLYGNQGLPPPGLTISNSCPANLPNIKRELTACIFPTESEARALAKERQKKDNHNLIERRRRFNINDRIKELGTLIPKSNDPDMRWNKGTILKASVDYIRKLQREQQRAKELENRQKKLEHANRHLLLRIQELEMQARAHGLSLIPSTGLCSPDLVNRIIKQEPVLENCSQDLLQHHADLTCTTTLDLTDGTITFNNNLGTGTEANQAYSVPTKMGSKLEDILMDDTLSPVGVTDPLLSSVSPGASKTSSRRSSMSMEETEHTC
TEAD-YAP inh: TEAD-YAP interaction inhibition. HEK-TIYL cells, TEAD-Gal4/YAP UAS-luciferase luminescence. inhibition, % at 9.12 µM. hit rate 1.4% among 640,000. AID 1259422; in the data active means inhibition above about 32%;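 further: 0% = median of test compound wells and 100% = reference inhibitor wells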
MITF confirm: human MITF inhibition, confirmation | AlphaScreen MITF homodimerization, biotin/His-MITF beads | inhibition, % at 2.6 µM | shares compounds with MITF inh | hit rate 16% among 4,700;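 active means inhibition above a cutoff derived from the DMSO control wells, cut at about 28% in these data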;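 further: 0% = MITF dimer wells with DMSO only; inhibitors lower the bead chemiluminescence by keeping MITF from dimerizing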
AlphaScreen DR: AlphaScreen optical interference, dose response counter-screen. shares compounds with MITF inh. AlphaScreen optical interference counterscreen, cell-free. IC50, µM. hit rate 6% among 480. AID 1259373; call rule not given here
AS interf ctr: AlphaScreen optical interference, counter-screen | hit rate 7.6% among 4,700 | shares compounds with MITF inh | inhibition, % at 2.6 µM | LysRS AlphaScreen counterscreen, signal interference, triplicate;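 active means inhibition above a cutoff derived from the DMSO control wells, cut at about 30% in these data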
* marks the source's active call; other numbers are inactive results; . = no result shown.

SMILES	FBW7 act	GPR151 activ	MITF inh	TEAD-YAP inh	MITF confirm	AS interf ctr	others
CCCN1C(=O)CC(C(=O)OC)C12CCN(Cc1cccc(OC)c1OC)CC2 (configuration not stated)	0	0	9	2	.	.
COCCO[C@H]1[C@H](NC(=O)C(C)C)c2ccccc2C12CCN(C(=O)C1CCCC1)CC2	0	-1	-4	7	.	.
CCOC(=O)C1=C(C)NC2=C(C(=O)CC(C)(C)C2)C1c1cccc(OC)c1OC (configuration not stated)	0	0	11	16	.	.
Cc1ccc(C(NC(=O)/C=C\c2ccc3c(c2)OCO3)C(=O)Nc2ccc3c(c2)OCO3)cc1 (configuration not stated)	0	2	68*	12	-21	0
CCc1c(-c2ccc(Cl)cc2)nc2n1Cc1ccccc1-2	0	0	-1	-19	.	.
COc1ccccc1CNC(=O)C1CCC(Cn2c(=S)[nH]c3ccccc3c2=O)CC1 (configuration not stated)	0	2	53*	-17	-3	4
O=C(NCC1CCN(S(=O)(=O)c2ccc(Cl)cc2)CC1)c1cccnc1	0	1	-1	-3	.	.
COc1ccc(C(=O)Nc2cc(=O)n(C)c(=O)n2C)cc1	0	4	2	-4	.	.
c1ccc(-c2ccccc2OCCCCN2CCOCC2)cc1	0	2	77*	-3	-10	-4
Cc1ccc(OCCNCCC(=O)O)cc1	0	-2	57*	-8	-5	0
CC1=C(C#N)C(c2cc3c(cc2[N+](=O)[O-])OCO3)C2=C(CCCC2=O)N1 (configuration not stated)	0	-1	60*	11	80*	-27	AlphaScreen DR=>6.5
O=S(=O)(NCC(c1ccc(F)cc1)N1CCOCC1)c1ccc2c(c1)OCCO2 (configuration not stated)	0	-1	55*	5	6	4
CCOC(=O)c1c(N2C(=O)CCC2=O)sc2c1CCC(C)C2 (configuration not stated)	0	1	10	4	.	.
Cc1ccc(C(=O)Nc2ccc([N+](=O)[O-])cn2)o1	0	-4	80*	-32	69*	-9	AlphaScreen DR=>6.5
O=C(Nc1ccc(-c2ccccc2)cc1)c1ccc(F)cc1	0	1	-20	-22	.	.
Cc1ccc(S(=O)(=O)c2nc(-c3ccc(Cl)cc3)oc2N(C)C)cc1	0	0	-17	1	.	.
CN(CC(=O)Nc1c2c(nc3ccccc13)CCC2)Cc1ccccc1	0	2	71*	-5	11	9
COCCCNCCCCOc1c(Cl)cc(C)cc1Br	0	0	58*	15	5	10
CCCNC(=O)Nc1ccc(Cl)c(C(=O)O)c1	0	0	64*	2	-16	-8
COc1cccc(-n2c(=S)sc3c(=O)n(-c4ccccc4)c(SCC#N)nc32)c1	0	-1	17	-4	.	.
CCN(CC(=O)Nc1ccccc1OC)CC(=O)Nc1ccccc1-c1ccccc1	-1	0	82*	44*	20	29
Cc1ccc(S(=O)(=O)/N=C2/NC(=O)/C(=C/c3ccco3)S2)cc1	0	1	9	1	.	.
O=C(c1cccc(F)c1)N1CCN(Cc2ccncc2)CC1	1	-2	78*	-7	64*	-6	AlphaScreen DR=>5.7
COc1ccc(S(=O)(=O)N2CCC(N3CCN(c4ccccc4OC)CC3)CC2)cc1	1	-1	89*	1	3	13
Cn1c(=O)[nH]c(=O)c2c1nc(Cl)n2CC(N)=O	0	0	82*	-1	2	10
SMILES	FBW7 act	GPR151 activ	MITF inh	TEAD-YAP inh	MITF confirm	AS interf ctr	others
Cc1cc(C)c(OCCCNCCN(C)C)c(Br)c1	-1	2	55*	1	3	21
O=C1Nc2c(Cl)cccc2C1(Cc1ncccc1O)c1ccccc1 (configuration not stated)	0	0	0	1	.	.
CCC(=O)Nc1ccc(C(=O)Nc2ccccc2C#N)cc1	0	-1	51*	-9	-10	-6
COCCN(C1CCN(CCc2ccc(Cl)cc2)CC1)S(=O)(=O)c1cccs1	0	0	63*	9	1	8
CCCn1cc(NC(=O)c2cc(-c3ccccc3N)no2)cn1	0	1	73*	-17	-17	-1
CCCNc1nc(Nc2ccc3ncccc3c2)nc2c1ncn2C(C)C	0	-1	2	-9	.	.
CN(CC(=O)NC1CCCC1)S(=O)(=O)c1ccccc1	0	0	0	8	.	.
CCOC(=O)CSc1nc2ccccc2[nH]1	0	1	14	-6	.	.
FC(F)(F)c1ccc(Cn2cnc3c(NC4CCN(Cc5ccccc5)CC4)nc(Cl)nc32)cc1	0	1	4	20	.	.
COc1ccc(C2CC(c3ccccc3OC(F)F)Nc3ncnn32)cc1 (configuration not stated)	0	1	-5	4	.	.
CC(=O)Nc1ccc2nc(NC(=O)c3ccccc3I)sc2c1	0	-4	-17	-32	.	.
O=C(NCC1CCCO1)C(=O)Nc1nccs1 (configuration not stated)	0	2	99*	-6	-4	-1
O=C(c1cccc(F)c1)N1CCN(Cc2ccccc2Br)CC1	0	1	57*	2	22	16
O=C(OC1CCCCC1)c1ccc(-c2ccc(-c3ccc(C(=O)OC4CCCCC4)cc3)cc2)cc1	0	3	-2	8	.	.
O=[N+]([O-])c1cccc(N/C(=N/S(=O)(=O)c2ccccc2)c2ccccc2)c1	0	1	-5	-1	.	.
Cc1ccc(N(CCCCN2C(=O)c3ccccc3C2=O)C(=O)c2ccc([N+](=O)[O-])cc2)cc1	0	-1	64*	-2	5	15
CC(=O)c1cccc(-n2c(=O)c3ccccc3c3ccccc3c2=O)c1	0	1	22	-2	.	.
CCOC(=O)NC(Nc1nc(C2CC2)cs1)(C(=O)OCC)C(F)(F)F (configuration not stated)	0	-1	2	2	.	.
CN(CCOc1ccccc1)Cc1nc2ccc(Cl)cc2n1CCO	0	0	78*	-1	18	17
O=C(Nc1c2c(nn1-c1ccc(F)cc1)CSC2)c1ccco1	0	3	24	6	.	.
COC(=O)CSc1nnc(-c2ccco2)n1Cc1ccco1	0	0	76*	4	58*	3	AlphaScreen DR=>6.5
COCCn1c(C)cc(C2=NNC(=Nc3cccc(C)c3)SC2)c1C	0	1	13	25	.	.
COc1ccccc1S(=O)(=O)NC(CCSC)C(=O)O (configuration not stated)	0	0	6	10	.	.
CCCCCCCCCCCCCCCC(=O)OC[C@H](O)[C@H]1OC(=O)C(=O)C1O (some centres not stated)	0	-2	81*	24	42*	-13	AlphaScreen DR=>6.5
CN(NC(=O)CN1CCOCC1)c1ccccc1	0	-1	51*	-5	1	10

Bioassay records deposited in PubChem BioAssay by The Scripps Research Institute Molecular Screening Center.
